Our source for the INHIBITION values is ChEMBL document CHEMBL4513216, “Probing the Open Global Health Chemical Diversity Library for Multistage-Active Starting Points for Next-Generation Antimalarials” (ACS Infect Dis, 2020).

In all, about 69,000 compounds went through this assay and about 8,600 (12%) showed an effect of 50% or more. The list comes from a sample in which strong results are over-represented; it also holds similar structures and randomly drawn compounds.

The test has as its system Plasmodium berghei. Description: Screen against P. berghei liver stage (PbLuc), transformed with Luciferase, at 10uM. In kind it is functional, HepG2. The settings on record: tested at 10 uM.
On to `C[C@H](O)c1cnn(-c2ccccc2)c1`, for which the INHIBITION is -13.1%.

As to `Cc1ccc(C(CC(=O)O)NC(=O)CCc2cccs2)cc1` (centres undefined), the INHIBITION is given as 31%.

For `CC(C)C(=O)N1CCC(Cc2nccnc2Nc2ccccn2)CC1`, the INHIBITION was 23.4%.

As to `O=C(NCC1CCCCC1)NC1CCCc2c1cnn2CCO` (centres undefined), the INHIBITION is 55.1%.

In the case of `CCOc1ccnc(NCc2nc(C)cc(C(F)(F)F)n2)n1`, the INHIBITION is given as 52.9%.

As for `O=C(c1ccc(-n2cccc2)c(F)c1)N1CCCN2CCCC2C1` (centres undefined), the INHIBITION stood at -33.9%.

As for `COCCN1C(=O)[C@@H]2CC[C@H]1CN(c1nccc(C)n1)C2`, the INHIBITION is recorded as -39.2%.

Turning to `COc1ccc(OCCN2CCC(N3CCNC3=O)CC2)cc1`, the INHIBITION stood at 87.25%.

For `C=C/C=c1\c(=C/C)oc2c(NCc3ccccc3)nc(C)nc12`, the INHIBITION was determined as 68%.

Turning to `Cc1ccc(CN(CCCn2ccnc2)Cc2cnn(C)c2)s1`, the INHIBITION is recorded as 24.4%.

Turning to `O=C1NCC(C(=O)Nc2ccc(=O)n(Cc3ccccc3Cl)c2)N1` (centres undefined), the INHIBITION was 26.8%.

With `COCCN1CCn2cc(CNC(=O)c3cnn(C)c3)nc2C1`, the INHIBITION was 16.8%.

In the case of `Cc1ncc(CN2CC[C@@](C)(O)[C@H](Oc3cccc(F)c3)C2)cn1`, the INHIBITION was found to be 56%.

Turning to `COc1cc(F)c(NCc2nc3ccccc3n2C)cc1OC`, the INHIBITION was found to be 59.8%.

With `CN(Cc1ccc(N(C)C)cc1)C(=O)c1cc2c([nH]c1=O)CCCC2=O`, the INHIBITION was -42.975%.

Regarding `O=C(CN1CCC(c2nnc(C(F)(F)F)o2)CC1)Nc1cccnc1`, the INHIBITION is on record as -17.8%.

For the compound `Cc1ccc2oc(SCC(=O)NC(C)(C)C)nc2n1`, the INHIBITION stood at 49.1%.

In the case of `Cc1oc(-c2ccsc2)nc1CN1CC[C@@H]2CCCC[C@H]2C1`, the INHIBITION came to 28.4%.

For `CN(C)C1(CNC(=O)Cc2ccc(F)cc2)CCOCC1`, the INHIBITION is reported as -21.8%.

Regarding `OCc1cc2ccccc2nc1NCC1(O)CCC1`, the INHIBITION came out at 58.2%.

On to `CCn1ncnc1CN1CCC(CNC(=O)c2cccc(C)n2)C1` (centres undefined), for which the INHIBITION was 15.4%.

With `CS(=O)(=O)NC[C@]12COC[C@H]1CN(C(=O)CC1CCCC1)C2`, the INHIBITION is on record as 14%.

On to `Cc1ccc(N2CCCC(NCCS(C)(=O)=O)C2)nn1` (centres undefined), for which the INHIBITION worked out at 64.4%.

As to `OCc1cccc(CNCc2cccc3c2OCCO3)c1`, the INHIBITION is listed as -33.4%.

Turning to `O=C(c1ccncc1)N1CCN(Cc2cccnc2)c2ncccc2C1`, the INHIBITION turned out to be 7.53%.

Consider `Cc1noc(C)c1-c1cc(CC2CCN(C(=O)c3cc[nH]n3)C2)ncn1` (centres undefined), for which the INHIBITION is listed as 21.9%.

For the compound `Cc1cc(NC(=O)C(C)Cn2cncn2)no1` (centres undefined), the INHIBITION is -1.445%.

In the case of `CCO[C@@H]1CC[C@H]2[C@H]1OCCN2C(=O)c1nn(C)c2ccccc12`, the INHIBITION was found to be 22.6%.

On to `CC(=O)N1CCCN(C(=O)C(C)n2cncn2)CC1` (centres undefined), for which the INHIBITION was found to be 10%.

Turning to `CC1CCN(S(=O)(=O)N2CCc3sccc3C2)CC1`, the INHIBITION is reported as 19.7%.

Turning to `CS(=O)(=O)NCC1CCCN(C(=O)c2ccco2)C1` (centres undefined), the INHIBITION came to -14.6%.

Regarding `CCN(Cc1ccoc1)C(=O)c1ccc(C)c(S(N)(=O)=O)c1`, the INHIBITION was -2.97%.

Take `COc1cccc2c1OCC(Cc1ccc(N)nc1C)C2` (centres undefined): the INHIBITION is listed as 6.83%.

As to `CCC(=O)N1CCN(C(=O)Nc2cccc(C#N)c2)[C@H]2CS(=O)(=O)C[C@H]21`, the INHIBITION is reported as -2.09%.

As for `CN(Cc1ccc(F)c(F)c1)C(=O)CCc1nc(-c2nnc[nH]2)no1`, the INHIBITION stood at 55.4%.

On to `CC(c1ccccn1)N(C)Cc1cc2cc3c(cc2[nH]c1=O)OCO3` (centres undefined), for which the INHIBITION was 21.8%.

`O=C(CCc1ccsc1)N1CCCCC1Cn1cccn1` (centres undefined): the INHIBITION is recorded as -23.9%.

Consider `CCN1CCCC1CN(Cc1ccon1)CC1CCN(CCOC)CC1` (centres undefined), for which the INHIBITION was found to be 81.2%.

`Cc1cc(C(=O)N2CCC(CCC(=O)NCCN(C)C)CC2)ccc1O`: the INHIBITION was -21.9%.

Take `CCC(NCCn1cccn1)C(=O)Nc1cc(C)on1` (centres undefined): the INHIBITION was 36.5%.

Consider `CCc1ccc2nc(NCCOCCO)cc(C)c2c1`, for which the INHIBITION came to -46.7%.

Turning to `CN(CC(C)(CO)CO)C(=O)Nc1cc(Cl)cc(Cl)c1`, the INHIBITION is given as 26.515%.

Consider `Cc1cnc(N2C[C@H]3CN(Cc4csc(C)n4)C(=O)[C@H]3C2)nc1`, for which the INHIBITION turned out to be 31.4%.

With `Cc1nc2cc(OCc3nc(C(=O)NC(C)(CO)CO)co3)ccc2s1`, the INHIBITION was 74.5%.

Regarding `O=C(CCC(F)(F)F)N1CCN(Cc2ccncc2)[C@@H]2CS(=O)(=O)C[C@@H]21`, the INHIBITION was found to be 42.1%.

With `N#CC1(C(=O)N2CCCN(Cc3cscn3)CC2)CCCCC1`, the INHIBITION was -54.6%.

`Cc1cnc(N)c(C(=O)C2CCN(C(=O)c3cnc(C)cn3)CC2)c1`: the INHIBITION is -20.2%.

Consider `COCCN1CC(O)CN(C(=O)c2cccc(C(F)(F)F)c2)CC1=O` (centres undefined), for which the INHIBITION is recorded as 13.1%.

`Cn1ccnc1SCCNc1cc(N2CCOCC2)ncn1`: the INHIBITION was -7.85%.

As to `Cc1ccc(O)c(C(=O)N2C[C@@H](C(=O)O)[C@H](c3ccccc3)C2)c1`, the INHIBITION worked out at 19.4%.

Turning to `COc1nc2cc(C)ccc2cc1CN(C)Cc1cc(C)[nH]n1`, the INHIBITION is given as 36.1%.

In the case of `CCSc1ccc(C(=O)N2CC[C@](C)(O)[C@H](C)C2)s1`, the INHIBITION was -5.12%.

Take `Cc1ccc(C(=O)N2CCN(CCc3ccccc3)CC2)c(=O)[nH]1`: the INHIBITION is -6.45%.

Take `O=S(=O)(NCC1CCN(c2cnccn2)CC1)c1cccs1`: the INHIBITION is 25.1%.
